Source: the supplement of paper PMC10849652
The full data set covers some 7,900 targets. This sample favours those with a hit. About 0.6% of all pairs of compound and target were hits.

Experiments:
Experiment in all cases: log2 fold change, soluble protein after heating vs DMSO (PISA); higher = thermal stabilisation; K562 cells, 10 uM, 30 min; active = over 0.2 and 3.5 SD of the protein, either way, in both replicates (recomputed)
bafetinib = compound: Cc1ccc(NC(=O)c2ccc(CN3CC[C@H](N(C)C)C3)c(C(F)(F)F)c2)cc1Nc1nccc(-c2cncnc2)n1 [bafetinib]
In short: (§1)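 K562 cells (2×10^6 cells/mL) were treated with 10 μM compound for 30 min, and aliquots were heated for 3 min over 48°C-58°C. Pooled aliquots were extracted in PBS with 0.5% NP-40 at 4°C, and the supernatant after 21,000xg for 90 min was measured by TMTpro 16plex LC-MS/MS with channel sums equalised. Reported thermal stability, relative to control samples and from duplicates, is a log2 fold change.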

[1] = compound: Cc1cccc(CC(=O)N2CCc3c2ccc(-c2cn(C)c4ncnc(N)c24)c3F)n1
In short: as §1

nilotinib = compound: Cc1cn(-c2cc(NC(=O)c3ccc(C)c(Nc4nccc(-c5cccnc5)n4)c3)cc(C(F)(F)F)c2)cn1 [nilotinib]
In short: as §1

[2] = compound: Cc1nc(Nc2n[nH]c3c2CN(C(=O)N[C@H](CN(C)C)c2ccccc2)C3(C)C)c2sccc2n1
In short: as §1

[3] = compound: Cc1ncc(-c2ccnc(Nc3ccc(S(C)(=O)=O)cc3)n2)n1C(C)C
In short: as §1

[4] = compound: Cn1cc(-c2ccc3c(c2)CCN3C(=O)Cc2cccc(C(F)(F)F)c2)c2c(N)ncnc21
In short: as §1

tipifarnib = compound: Cn1cncc1[C@@](N)(c1ccc(Cl)cc1)c1ccc2c(c1)c(-c1cccc(Cl)c1)cc(=O)n2C [tipifarnib]
In short: as §1

mubritinib = compound: FC(F)(F)c1ccc(/C=C/c2nc(COc3ccc(CCCCn4ccnn4)cc3)co2)cc1 [mubritinib]
In short: as §1

dasatinib = compound: Cc1nc(Nc2ncc(C(=O)Nc3c(C)cccc3Cl)s2)cc(N2CCN(CCO)CC2)n1 [dasatinib]
In short: as §1

[5] = compound: Cn1cc(-c2ccc3nnc(C(F)(F)c4ccc5ncccc5c4)n3n2)cn1
In short: as §1

Measured: log2 fold change

NDUFB1 (UniProt O75438)
Chain of UniProt O75438 (O75438 whole entry, looked up): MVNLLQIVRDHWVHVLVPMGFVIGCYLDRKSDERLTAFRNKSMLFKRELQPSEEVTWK
inactive: bafetinib -0.116 | [1] 0.028 | nilotinib 0.095 | [2] 0.009 | [3] -0.028 | [4] 0.004 | tipifarnib 0.038 | mubritinib 0.022

MON1A (UniProt Q86VX9)
Chain of UniProt Q86VX9 (Q86VX9 whole entry, looked up): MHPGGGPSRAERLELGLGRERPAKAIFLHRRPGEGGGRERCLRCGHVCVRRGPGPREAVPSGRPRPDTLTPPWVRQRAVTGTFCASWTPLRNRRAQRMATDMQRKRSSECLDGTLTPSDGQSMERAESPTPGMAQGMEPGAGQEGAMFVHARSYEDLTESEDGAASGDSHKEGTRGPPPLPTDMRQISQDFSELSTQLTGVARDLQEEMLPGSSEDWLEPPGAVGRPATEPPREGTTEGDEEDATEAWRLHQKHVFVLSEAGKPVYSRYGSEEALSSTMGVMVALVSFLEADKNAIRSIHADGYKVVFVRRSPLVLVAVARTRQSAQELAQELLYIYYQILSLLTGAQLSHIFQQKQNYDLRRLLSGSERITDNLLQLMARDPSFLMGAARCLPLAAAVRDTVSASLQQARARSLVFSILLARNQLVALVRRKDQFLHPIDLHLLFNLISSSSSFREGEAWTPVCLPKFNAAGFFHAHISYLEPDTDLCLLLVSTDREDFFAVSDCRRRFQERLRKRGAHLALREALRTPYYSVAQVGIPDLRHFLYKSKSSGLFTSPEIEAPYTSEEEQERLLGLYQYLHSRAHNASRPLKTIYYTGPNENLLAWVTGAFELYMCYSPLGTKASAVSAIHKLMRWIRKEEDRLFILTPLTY
inactive: bafetinib -0.011 | [1] -0.112 | nilotinib -0.163 | [2] -0.056 | dasatinib 0.017 | [3] 0.138 | [5] -0.009 | tipifarnib 0.082 | mubritinib -0.012

MSH3 (UniProt P20585)
Chain of UniProt P20585 (P20585 whole entry, looked up): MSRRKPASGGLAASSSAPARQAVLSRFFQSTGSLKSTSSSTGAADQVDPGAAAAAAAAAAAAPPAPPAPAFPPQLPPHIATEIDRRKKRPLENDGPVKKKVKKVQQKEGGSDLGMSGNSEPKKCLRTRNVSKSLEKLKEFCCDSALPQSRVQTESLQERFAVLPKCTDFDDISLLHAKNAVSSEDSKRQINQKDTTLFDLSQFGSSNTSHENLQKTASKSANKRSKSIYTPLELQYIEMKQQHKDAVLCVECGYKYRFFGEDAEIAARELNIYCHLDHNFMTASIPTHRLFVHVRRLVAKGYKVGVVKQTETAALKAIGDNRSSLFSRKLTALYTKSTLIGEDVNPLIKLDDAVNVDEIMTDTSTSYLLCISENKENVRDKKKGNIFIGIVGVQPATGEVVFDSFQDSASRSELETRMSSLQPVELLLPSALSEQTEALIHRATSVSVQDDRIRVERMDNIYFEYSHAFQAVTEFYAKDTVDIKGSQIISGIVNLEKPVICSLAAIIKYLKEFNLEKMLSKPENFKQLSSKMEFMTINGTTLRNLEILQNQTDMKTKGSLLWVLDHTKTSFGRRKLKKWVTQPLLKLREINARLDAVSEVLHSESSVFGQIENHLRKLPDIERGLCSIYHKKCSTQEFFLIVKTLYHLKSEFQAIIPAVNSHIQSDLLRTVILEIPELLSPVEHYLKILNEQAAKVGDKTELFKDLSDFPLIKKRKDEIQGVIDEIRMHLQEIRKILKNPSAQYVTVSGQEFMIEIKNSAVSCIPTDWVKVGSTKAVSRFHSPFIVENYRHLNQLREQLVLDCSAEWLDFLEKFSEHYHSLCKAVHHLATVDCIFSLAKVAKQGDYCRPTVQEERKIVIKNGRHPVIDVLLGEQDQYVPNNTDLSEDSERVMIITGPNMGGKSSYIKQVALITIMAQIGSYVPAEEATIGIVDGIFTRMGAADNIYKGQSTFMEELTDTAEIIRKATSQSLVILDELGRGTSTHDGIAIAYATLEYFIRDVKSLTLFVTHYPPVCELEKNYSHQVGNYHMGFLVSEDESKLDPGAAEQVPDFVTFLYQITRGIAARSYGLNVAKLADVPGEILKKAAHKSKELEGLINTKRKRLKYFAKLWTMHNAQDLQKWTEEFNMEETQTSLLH
inactive: bafetinib -0.012 | [1] 0.051 | nilotinib -0.046 | [2] -0.014 | dasatinib -0.038 | [3] 0.052 | [4] -0.032 | [5] 0.009 | tipifarnib -0.029 | mubritinib 0.167

NSMCE4A (UniProt Q9NXX6)
Chain of UniProt Q9NXX6 (Q9NXX6 whole entry, looked up): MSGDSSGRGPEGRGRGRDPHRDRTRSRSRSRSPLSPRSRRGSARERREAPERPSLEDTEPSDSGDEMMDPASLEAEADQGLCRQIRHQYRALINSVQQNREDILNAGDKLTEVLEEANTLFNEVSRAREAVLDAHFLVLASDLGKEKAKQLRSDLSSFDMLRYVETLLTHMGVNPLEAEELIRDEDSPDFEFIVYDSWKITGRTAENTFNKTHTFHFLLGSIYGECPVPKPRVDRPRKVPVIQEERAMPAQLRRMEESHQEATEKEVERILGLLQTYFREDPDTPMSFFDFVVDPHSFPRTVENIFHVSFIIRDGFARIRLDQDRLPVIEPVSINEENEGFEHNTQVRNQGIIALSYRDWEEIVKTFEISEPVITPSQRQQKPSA
active: mubritinib 0.552
inactive: bafetinib -0.145 | [1] -0.144 | nilotinib 0.189 | [2] -0.254 | dasatinib -0.051 | [3] 0.03 | [4] 0.025 | [5] -0.131 | tipifarnib 0.026

NRF1 isoform 4 (UniProt Q16656)
Chain of UniProt Q16656 (Q16656 whole entry, looked up): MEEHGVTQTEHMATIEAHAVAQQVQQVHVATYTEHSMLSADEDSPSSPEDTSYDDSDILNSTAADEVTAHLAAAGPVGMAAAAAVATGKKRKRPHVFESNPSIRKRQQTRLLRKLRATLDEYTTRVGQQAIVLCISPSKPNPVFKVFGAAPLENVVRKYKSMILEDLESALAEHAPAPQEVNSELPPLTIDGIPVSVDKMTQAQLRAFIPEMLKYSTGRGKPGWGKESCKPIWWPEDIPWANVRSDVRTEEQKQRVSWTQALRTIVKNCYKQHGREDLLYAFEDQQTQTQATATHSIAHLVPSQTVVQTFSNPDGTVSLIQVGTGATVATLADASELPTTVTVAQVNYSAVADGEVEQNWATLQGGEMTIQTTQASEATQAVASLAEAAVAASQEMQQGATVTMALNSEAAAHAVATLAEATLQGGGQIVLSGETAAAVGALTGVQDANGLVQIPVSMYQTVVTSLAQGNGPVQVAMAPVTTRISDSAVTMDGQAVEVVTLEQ
inactive: bafetinib -0.057 | [1] 0.023 | nilotinib -0.099 | [2] -0.152 | dasatinib -0.123 | [3] -0.042 | [4] 0.054 | [5] -0.096 | tipifarnib 0.022 | mubritinib 0.035

NDFIP1 (UniProt Q9BT67)
inactive: bafetinib -0.137 | [1] -0.08 | nilotinib -0.214 | [2] 0.354 | dasatinib 0.039 | [3] 0.225 | [4] -0.038 | [5] -0.072 | mubritinib -0.024

NFATC2IP (UniProt Q8NCF5)
Chain of UniProt Q8NCF5 (Q8NCF5 whole entry, looked up): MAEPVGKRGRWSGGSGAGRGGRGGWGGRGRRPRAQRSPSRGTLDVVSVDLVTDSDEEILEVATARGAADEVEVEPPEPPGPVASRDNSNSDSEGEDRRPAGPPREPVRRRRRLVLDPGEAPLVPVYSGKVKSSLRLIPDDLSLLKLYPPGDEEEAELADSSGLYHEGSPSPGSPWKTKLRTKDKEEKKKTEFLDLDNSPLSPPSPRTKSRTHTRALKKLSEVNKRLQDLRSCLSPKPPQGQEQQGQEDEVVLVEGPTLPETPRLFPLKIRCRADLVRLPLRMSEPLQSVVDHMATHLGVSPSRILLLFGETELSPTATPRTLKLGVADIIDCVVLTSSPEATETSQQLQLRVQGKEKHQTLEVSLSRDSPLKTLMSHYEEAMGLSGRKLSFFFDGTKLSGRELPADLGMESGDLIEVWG
inactive: bafetinib 0.065 | [1] -0.029 | nilotinib 0.001 | [2] -0.153 | dasatinib -0.096 | [3] -0.146 | [4] 0.097 | [5] 0.049 | tipifarnib -0.003 | mubritinib 0.051

NNMT (UniProt P40261)
Chain of UniProt P40261 (P40261 whole entry, looked up): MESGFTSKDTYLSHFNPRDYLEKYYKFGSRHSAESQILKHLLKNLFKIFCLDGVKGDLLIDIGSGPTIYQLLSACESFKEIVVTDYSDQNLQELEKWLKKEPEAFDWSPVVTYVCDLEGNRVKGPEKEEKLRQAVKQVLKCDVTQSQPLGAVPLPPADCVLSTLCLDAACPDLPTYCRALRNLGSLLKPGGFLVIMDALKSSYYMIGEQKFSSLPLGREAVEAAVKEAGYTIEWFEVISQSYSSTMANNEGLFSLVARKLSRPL
inactive: bafetinib -0.038 | [1] 0.068 | nilotinib 0.015 | [2] 0.005 | dasatinib 0.037 | [3] -0.021 | [4] 0.052 | tipifarnib -0.002 | mubritinib 0.094

NELFCD (UniProt Q8IXH7)
inactive: bafetinib 0.116 | [1] -0.111 | nilotinib -0.233 | [2] -0.003 | dasatinib -0.158 | [3] 0.064 | [4] 0.061 | tipifarnib 0.035

NIPSNAP3B (UniProt Q9BS92)
Chain of UniProt Q9BS92 (Q9BS92 whole entry, looked up): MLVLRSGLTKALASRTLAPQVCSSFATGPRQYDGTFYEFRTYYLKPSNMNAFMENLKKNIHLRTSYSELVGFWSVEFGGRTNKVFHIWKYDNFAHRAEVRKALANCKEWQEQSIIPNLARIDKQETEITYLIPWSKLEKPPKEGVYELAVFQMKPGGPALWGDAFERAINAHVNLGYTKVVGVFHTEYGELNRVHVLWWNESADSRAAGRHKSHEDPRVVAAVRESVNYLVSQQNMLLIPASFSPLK
inactive: bafetinib -0.085 | [1] -0.054 | nilotinib -0.029 | [2] 0.01 | dasatinib -0.044 | [3] 0.013 | [4] 0.109 | tipifarnib -0.018 | mubritinib 0.083

NAP1L1 (UniProt P55209)
Chain of UniProt P55209 (P55209 whole entry, looked up): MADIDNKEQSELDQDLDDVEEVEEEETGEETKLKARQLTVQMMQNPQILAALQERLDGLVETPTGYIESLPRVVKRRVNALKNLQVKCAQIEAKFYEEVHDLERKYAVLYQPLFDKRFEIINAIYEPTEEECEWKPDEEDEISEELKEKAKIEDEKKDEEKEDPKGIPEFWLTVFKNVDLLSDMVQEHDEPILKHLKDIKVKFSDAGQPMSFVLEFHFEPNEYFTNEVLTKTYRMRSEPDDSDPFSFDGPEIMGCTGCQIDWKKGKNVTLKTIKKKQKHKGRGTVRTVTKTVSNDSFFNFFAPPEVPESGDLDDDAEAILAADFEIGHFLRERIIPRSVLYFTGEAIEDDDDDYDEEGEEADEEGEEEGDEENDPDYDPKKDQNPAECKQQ
inactive: bafetinib -0.018 | [1] -0.094 | nilotinib 0.009 | [2] -0.044 | dasatinib 0.05 | [3] 0.022 | [4] -0.004 | [5] -0.039 | tipifarnib 0.001 | mubritinib -0.014

MSH6 (UniProt P52701)
inactive: bafetinib -0.019 | [1] 0.101 | nilotinib -0.116 | [2] -0.179 | dasatinib -0.325 | [3] -0.1 | [4] 0.139 | [5] 0.167 | tipifarnib -0.174 | mubritinib 0

NA, A0A494C071
active: bafetinib -1.12
inactive: [1] -0.057 | nilotinib 0.074 | [2] 0.329 | dasatinib 0.029 | [3] -0.439 | [4] 0.001 | mubritinib 0.094

NAP1L1 (UniProt B7Z9C2)
inactive: bafetinib -0.11 | [1] -0.249 | nilotinib -0.011 | [2] -0.002 | dasatinib -0.347 | [3] -0.043 | mubritinib 0.049

MRPS16 (UniProt Q9Y3D3)
inactive: bafetinib 0.192 | [1] 0.151 | nilotinib -0.187 | [2] 0.009 | [3] -0.053 | [4] 0.049 | [5] 0.092 | tipifarnib -0.094 | mubritinib 0.16

NAA11 (UniProt Q9BSU3)
inactive: bafetinib 0 | nilotinib -0.093 | [2] 0.015 | dasatinib 0.059 | [3] -0.003 | [4] 0.102 | [5] 0.176 | tipifarnib 0.011 | mubritinib -0.081

OSBPL3 (UniProt Q9H4L5)
Chain of UniProt Q9H4L5 (Q9H4L5 whole entry, looked up): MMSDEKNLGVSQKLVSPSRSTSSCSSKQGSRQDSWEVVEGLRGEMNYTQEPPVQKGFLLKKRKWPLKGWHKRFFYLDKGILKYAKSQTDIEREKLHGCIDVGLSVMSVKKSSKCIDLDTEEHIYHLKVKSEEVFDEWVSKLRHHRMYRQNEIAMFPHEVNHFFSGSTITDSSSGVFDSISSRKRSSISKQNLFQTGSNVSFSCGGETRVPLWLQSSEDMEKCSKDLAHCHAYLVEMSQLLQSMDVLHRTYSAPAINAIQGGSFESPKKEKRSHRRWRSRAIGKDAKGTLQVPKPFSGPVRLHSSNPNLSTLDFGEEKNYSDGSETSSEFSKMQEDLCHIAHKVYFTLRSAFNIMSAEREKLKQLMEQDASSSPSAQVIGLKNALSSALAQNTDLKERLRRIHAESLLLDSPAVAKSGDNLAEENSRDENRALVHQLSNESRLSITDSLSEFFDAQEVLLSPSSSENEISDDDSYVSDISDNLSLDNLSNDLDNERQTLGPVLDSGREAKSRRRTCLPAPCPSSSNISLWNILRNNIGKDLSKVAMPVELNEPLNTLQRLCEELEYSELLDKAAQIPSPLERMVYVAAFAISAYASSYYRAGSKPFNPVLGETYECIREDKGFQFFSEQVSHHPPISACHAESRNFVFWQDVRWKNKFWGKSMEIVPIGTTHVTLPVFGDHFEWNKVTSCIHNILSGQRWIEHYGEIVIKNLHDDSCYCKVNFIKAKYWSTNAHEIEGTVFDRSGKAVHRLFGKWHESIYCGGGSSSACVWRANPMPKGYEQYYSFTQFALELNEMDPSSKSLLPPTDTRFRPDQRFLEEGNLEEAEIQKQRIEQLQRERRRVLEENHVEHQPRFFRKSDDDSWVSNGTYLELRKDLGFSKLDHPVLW
inactive: nilotinib 0.316 | [2] 0.114 | dasatinib 0.447 | [3] -0.213 | [4] -0.081 | [5] -0.173 | tipifarnib -0.17

MRPS26 (UniProt Q9BYN8)
inactive: bafetinib 0.275 | [1] -0.003 | dasatinib -0.031 | [4] 0.007 | [5] 0.135 | tipifarnib -0.142 | mubritinib 0.088

MYH16 (UniProt Q9H6N6)
inactive: bafetinib 0.482 | [1] 0.303 | nilotinib 0.061 | [2] 0.062 | [3] 0.088 | [4] 0.068 | tipifarnib -0.248 | mubritinib -0.025

NPC1L1 (UniProt Q9UHC9)
active: [3] -0.384
inactive: bafetinib -0.05 | nilotinib 0.659 | [2] 0.52 | dasatinib -0.117 | [4] 0.012 | tipifarnib 0.094 | mubritinib 0.008

MITF (UniProt O75030)
inactive: [1] 0.001 | nilotinib -0.071 | [2] -0.07 | [3] -0.047 | mubritinib 0.084
